Compounds with a hit are over-represented: about 3.5% of the library has one in this group of screens.
GPR151 ag – activators of human GPR151; Q8TDV0; PathHunter beta-arrestin GPR151 cells, luminescence; activation, % at 11.2 µM; hit rate 1% among 650,000; AID 1508602; in the data active = activation above about 4.9%;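 also: 0% = median of compound wells and 100% = cells with positive control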
MITF primary – inhibitors of human MITF. O75030. AlphaScreen MITF homodimerization, bead proximity signal. hit rate 0.91% among 650,000. inhibition, % at 2.6 µM. AID 1259374; in the data active = inhibition above about 50%;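 also: 0% = vehicle wells with protein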
FBW7 act – human FBW7 E3 ligase activation, primary screen. AlphaScreen FBW7–phospho-cyclin E peptide binding, activator screen. normalized activity (activation), % at 26.1 µM. hit rate 0.13% among 650,000. AID 1259310; in the data active = normalized activity above about 1.9%;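 also: purified mutant Fbw7 with reduced substrate affinity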
TEAD-YAP block – TEAD-YAP interaction inhibition | HEK-TIYL cells, TEAD-Gal4/YAP UAS-luciferase luminescence | inhibition, % at 9.12 µM | hit rate 1.4% among 640,000; in the data active = inhibition above about 32%;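 also: 0% = median of test compound wells and 100% = reference inhibitor wells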
MITF confirm – confirmation of human MITF inhibitors; shares compounds with MITF primary; AlphaScreen MITF homodimerization, biotin/His-MITF beads; inhibition, % at 2.6 µM; hit rate 16% among 4,700;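 active = inhibition above a cutoff derived from the DMSO control wells, cut at about 28% in these data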;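 also: 0% = MITF dimer wells with DMSO only; inhibitors lower the bead chemiluminescence by keeping MITF from dimerizing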
AlphaScreen DR – AlphaScreen optical interference, dose response counter-screen; shares compounds with MITF primary; AlphaScreen optical interference counterscreen, cell-free; IC50, µM; hit rate 6% among 480; call rule not given here
AS interf ctr – counter-screen: compounds optically interfering with AlphaScreen; hit rate 7.6% among 4,700; shares compounds with MITF primary; LysRS AlphaScreen counterscreen, signal interference, triplicate; inhibition, % at 2.6 µM;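 active = inhibition above a cutoff derived from the DMSO control wells, cut at about 30% in these data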
Numbers without * were called inactive; x = no result given.

SMILES	GPR151 ag	MITF primary	FBW7 act	TEAD-YAP block	MITF confirm	AS interf ctr	others
CCOC(=O)C1=C(N)OC2=C(C(=O)CCC2)C1c1ccc(Cl)cc1 (stereo unspecified)	0	89*	0	-1	-4	-1
O=C(NCc1ccc2c(c1)OCO2)C1CCN(Cc2nc3ccccc3[nH]2)CC1	0	63*	0	-7	7	10
COc1cc(CN2CCN(Cc3ccccc3Cl)CC2)c([N+](=O)[O-])cc1OC	1	82*	0	6	6	13
CCN1CCN(CCC(=O)Nc2ccc3c(c2)OCCO3)CC1	-1	104*	0	1	-10	0
Cc1nn(C2CCS(=O)(=O)C2)c(Cl)c1CNCCCOC(C)C (stereo unspecified)	-2	51*	0	1	6	10
O=C(Nc1cc(-c2nc3ncccc3o2)ccc1Cl)c1ccc(OCc2ccccc2)cc1	-1	14	0	-9	x	x
CCC(=O)NC(=S)NNC(=O)c1ccccc1O	-2	63*	-1	-10	13	69*
c1coc(CN2CCN(C3CCCCCC3)CC2)c1	1	74*	0	12	0	5
Cc1ccccc1CN1C(=O)CSc2ccc(C(=O)NCCc3ccccc3)cc21	0	-4	0	12	x	x
O=C(O)c1n[nH]c2c1CCCCCC2	1	-7	0	-11	x	x
O=C1S/C(=C\c2ccco2)C(=O)N1c1ccccc1Cl	2	78*	0	8	79*	-7	AlphaScreen DR=>6.5
O=C(c1ccco1)N1CCN(Cc2ccccc2C(F)(F)F)CC1	0	66*	0	-4	8	12
COc1cc(/C=N/O)ccc1OCc1ccc(F)cc1	-3	-11	0	-41	x	x
CC1Cc2ccccc2N1C(=O)CN1CCCN(CC(=O)N2c3ccccc3CC2C)CC1 (stereo unspecified)	0	62*	0	8	5	7
CCN1CCCc2cc(CN3CCc4nc(C)[nH]c(=O)c4C3)ccc21	0	12	0	8	x	x
O=C(CSc1nc2ccsc2c(=O)n1-c1cccc(Cl)c1Cl)c1ccccc1	-1	5	0	-10	x	x
c1coc(CN2CCC(N3CCOCC3)CC2)c1	1	60*	1	12	13	16
COc1ccc(C2(CC(=O)N3CCCC(O)C3)CC(=O)N(CCC(C)C)C2=O)cc1 (stereo unspecified)	-1	3	0	5	x	x
CC(=O)c1ccc(-c2ccc(/C=C3\SC(=Nc4ccccc4Cl)NC3=O)o2)cc1	-1	12	0	2	x	x
Cc1ccc(Nc2ccc(NC(=O)Cc3ccccc3)cc2)nn1	1	5	0	8	x	x
CNC(=O)CCCc1nnc2n(CCC(C)C)c(=O)c3sccc3n12	-2	13	0	3	x	x
N#Cc1cccc(NC(=O)Cn2nnc(-c3ccc(F)cc3)n2)c1	-1	3	0	8	x	x
Cc1ccc(F)c(CN2CCN3C(=O)[C@@H](Cc4ccc(O)cc4)NC(=O)[C@H]3C2)c1	-1	-4	0	-2	x	x
O=C1N[C@@H](CC2CCCCC2)C(=O)N2CCN(C(=O)Nc3ccccc3)C[C@H]12	-1	77*	0	7	70*	-10	AlphaScreen DR=>6.5
O=C(Nc1ccccc1)c1cnc(Nc2ccc(N3CCOCC3)cc2)s1	3	6	0	-25	x	x
SMILES	GPR151 ag	MITF primary	FBW7 act	TEAD-YAP block	MITF confirm	AS interf ctr	others
Cc1nc(C)c(C(=O)Nc2ccc(C(N)=O)cc2)o1	0	2	0	-10	x	x
O=C(N/N=C\c1ccccc1Cl)C(=O)Nc1cccc(Br)c1	0	-1	0	-6	x	x
O=C(CNCCN1CCOCC1)Nc1ccccc1N1CCOCC1	0	64*	0	3	-12	-9
COC(=O)C(N)CSC1CCCCO1 (stereo unspecified)	-1	56*	0	0	9	18
CS(=O)(=O)NCc1nnc(SCc2ccc(F)cc2)n1-c1ccc(F)cc1	0	7	0	11	x	x
Cc1ccc(Nc2nc(NCCN3CCOCC3)nc3nccnc23)cc1C	-2	61*	1	-8	-7	-4
O=C(c1cc(Cc2ccccc2)no1)N1CCCC1	0	53*	0	-17	-5	-1
CC(NCc1ccccc1)C1COc2ccccc2O1 (stereo unspecified)	0	58*	0	-7	-4	-5
